Measured values: the supplement of paper PMC10849652
About 7,900 targets were measured; listed, in parts, are those with a hit and a random draw of the rest. About 0.6% of all pairs of compound and target were hits. A number with no mark means an inactive call.

How the values were obtained:
Experiment in all cases: log2 fold change, soluble protein after heating vs DMSO (PISA); higher = thermal stabilisation; K562 cells, 10 uM, 30 min; active = over 0.2 and 3.5 SD of the protein, either way, in both replicates (recomputed)
[1] = compound: CN1CCN(CCOc2cc(OC3CCOCC3)c3c(Nc4c(Cl)ccc5c4OCO5)ncnc3c2)CC1 [saracatinib]
Outline: (§1)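 Soluble protein was quantified by TMTpro 16plex LC-MS/MS after channel sums were equalised. It was obtained as the supernatant after 21,000xg for 90 min from pooled aliquots of K562 cells (2×10^6 cells/mL, 10 μM compound, 30 min) heated for 3 min across 48°C-58°C and extracted in PBS with 0.5% NP-40 at 4°C. Thermal stability values are relative to control samples and come from duplicates. They are given as log2 fold changes.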

[2] = compound: CN1CCN(c2nc(C3=C(c4c[nH]c5ccccc45)C(=O)NC3=O)c3ccccc3n2)CC1 [sotrastaurin]
Outline: as §1

[3] = compound: CN1CC[C@H](c2c(O)cc(O)c3c(=O)cc(-c4ccccc4Cl)oc23)[C@H](O)C1 [alvocidib]
Outline: as §1

[4] = compound: CN1CCc2c(c3ccccc3n2Cc2ccc(C(=O)NO)cc2)C1 [Tubastatin A]
Outline: as §1

[5] = compound: CNC(=O)C1=CC=CC=C1NC2=NC(=NC=C2Cl)NC3=C(C=C(C=C3)N4CCOCC4)OC
Outline: as §1

[6] = compound: CNC(=O)c1ccc(Nc2ncc(C(F)(F)F)c(NCc3nccnc3N(C)S(C)(=O)=O)n2)cc1 [defactinib]
Outline: as §1

[7] = compound: CNCc1ccc(-c2[nH]c3cc(F)cc4c3c2CCNC4=O)cc1 [rucaparib]
Outline: as §1

[8] = compound: CNc1nc(-c2ccc3c(N)n[nH]c3c2)cc(N2C[C@@H](C(=O)NC3CCCCC3)CC[C@H]2C)n1
Outline: as §1

[9] = compound: COC(=O)N[C@@H](C)CNc1nccc(-c2cn(C(C)C)nc2-c2cc(Cl)cc(NS(C)(=O)=O)c2F)n1 [encorafenib]
Outline: as §1

[10] = compound: COC(=O)[C@H](CCSC)NC(=O)C1=C(C=C(C=C1)NC[C@H](CS)N)C2=CC=CC=C2
Outline: as §1

UniProt Q9UBV8, sequence (Q9UBV8 whole entry, looked up): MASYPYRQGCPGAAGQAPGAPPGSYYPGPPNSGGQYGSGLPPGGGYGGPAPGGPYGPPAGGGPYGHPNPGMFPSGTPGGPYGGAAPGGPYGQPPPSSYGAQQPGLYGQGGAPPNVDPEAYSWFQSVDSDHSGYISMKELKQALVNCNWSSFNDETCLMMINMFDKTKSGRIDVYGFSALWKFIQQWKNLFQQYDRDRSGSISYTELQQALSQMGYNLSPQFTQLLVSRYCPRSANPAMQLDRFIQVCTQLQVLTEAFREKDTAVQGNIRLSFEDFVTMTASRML
UniProt Q7Z7A4, sequence (Q7Z7A4 whole entry, looked up): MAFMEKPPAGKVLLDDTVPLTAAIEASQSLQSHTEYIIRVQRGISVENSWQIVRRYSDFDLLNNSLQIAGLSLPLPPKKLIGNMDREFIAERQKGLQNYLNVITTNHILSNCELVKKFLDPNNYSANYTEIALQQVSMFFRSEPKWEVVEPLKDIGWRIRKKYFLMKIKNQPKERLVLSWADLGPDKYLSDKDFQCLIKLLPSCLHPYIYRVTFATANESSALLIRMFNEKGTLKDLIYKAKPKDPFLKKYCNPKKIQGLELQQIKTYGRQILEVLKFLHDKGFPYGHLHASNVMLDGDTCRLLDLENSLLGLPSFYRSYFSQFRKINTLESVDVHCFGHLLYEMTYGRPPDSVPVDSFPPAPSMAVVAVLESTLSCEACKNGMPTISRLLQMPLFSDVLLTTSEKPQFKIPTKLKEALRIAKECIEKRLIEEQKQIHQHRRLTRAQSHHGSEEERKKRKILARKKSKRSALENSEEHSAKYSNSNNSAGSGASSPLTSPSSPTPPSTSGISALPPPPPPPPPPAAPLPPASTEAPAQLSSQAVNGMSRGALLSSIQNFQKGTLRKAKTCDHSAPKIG
UniProt Q9Y478, sequence (Q9Y478 whole entry, looked up): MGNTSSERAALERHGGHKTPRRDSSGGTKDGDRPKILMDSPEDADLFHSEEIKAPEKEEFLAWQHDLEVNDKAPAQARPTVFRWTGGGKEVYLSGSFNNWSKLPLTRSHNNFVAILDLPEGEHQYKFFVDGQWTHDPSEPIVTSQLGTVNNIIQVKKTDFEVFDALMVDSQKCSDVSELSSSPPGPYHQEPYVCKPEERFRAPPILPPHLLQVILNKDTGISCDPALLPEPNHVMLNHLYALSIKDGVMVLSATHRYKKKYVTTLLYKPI
UniProt O60678, sequence (O60678 whole entry, looked up): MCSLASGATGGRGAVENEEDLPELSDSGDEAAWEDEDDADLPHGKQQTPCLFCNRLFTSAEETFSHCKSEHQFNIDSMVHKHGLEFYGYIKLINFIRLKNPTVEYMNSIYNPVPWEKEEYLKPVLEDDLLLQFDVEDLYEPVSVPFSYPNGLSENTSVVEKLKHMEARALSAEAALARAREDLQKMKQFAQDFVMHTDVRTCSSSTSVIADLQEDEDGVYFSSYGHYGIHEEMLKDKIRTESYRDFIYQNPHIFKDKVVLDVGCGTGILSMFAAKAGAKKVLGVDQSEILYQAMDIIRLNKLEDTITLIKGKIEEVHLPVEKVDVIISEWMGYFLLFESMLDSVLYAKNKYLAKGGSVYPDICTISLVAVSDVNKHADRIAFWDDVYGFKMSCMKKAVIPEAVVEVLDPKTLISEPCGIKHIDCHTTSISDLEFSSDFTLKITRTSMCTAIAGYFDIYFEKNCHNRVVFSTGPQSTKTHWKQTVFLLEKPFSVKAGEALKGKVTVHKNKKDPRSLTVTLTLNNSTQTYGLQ
UniProt O60925, sequence (O60925 whole entry, looked up): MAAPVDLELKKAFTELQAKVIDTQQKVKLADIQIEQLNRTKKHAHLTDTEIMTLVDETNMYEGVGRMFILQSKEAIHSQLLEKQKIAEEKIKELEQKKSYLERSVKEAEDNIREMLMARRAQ
UniProt P09884, sequence (P09884 whole entry, looked up): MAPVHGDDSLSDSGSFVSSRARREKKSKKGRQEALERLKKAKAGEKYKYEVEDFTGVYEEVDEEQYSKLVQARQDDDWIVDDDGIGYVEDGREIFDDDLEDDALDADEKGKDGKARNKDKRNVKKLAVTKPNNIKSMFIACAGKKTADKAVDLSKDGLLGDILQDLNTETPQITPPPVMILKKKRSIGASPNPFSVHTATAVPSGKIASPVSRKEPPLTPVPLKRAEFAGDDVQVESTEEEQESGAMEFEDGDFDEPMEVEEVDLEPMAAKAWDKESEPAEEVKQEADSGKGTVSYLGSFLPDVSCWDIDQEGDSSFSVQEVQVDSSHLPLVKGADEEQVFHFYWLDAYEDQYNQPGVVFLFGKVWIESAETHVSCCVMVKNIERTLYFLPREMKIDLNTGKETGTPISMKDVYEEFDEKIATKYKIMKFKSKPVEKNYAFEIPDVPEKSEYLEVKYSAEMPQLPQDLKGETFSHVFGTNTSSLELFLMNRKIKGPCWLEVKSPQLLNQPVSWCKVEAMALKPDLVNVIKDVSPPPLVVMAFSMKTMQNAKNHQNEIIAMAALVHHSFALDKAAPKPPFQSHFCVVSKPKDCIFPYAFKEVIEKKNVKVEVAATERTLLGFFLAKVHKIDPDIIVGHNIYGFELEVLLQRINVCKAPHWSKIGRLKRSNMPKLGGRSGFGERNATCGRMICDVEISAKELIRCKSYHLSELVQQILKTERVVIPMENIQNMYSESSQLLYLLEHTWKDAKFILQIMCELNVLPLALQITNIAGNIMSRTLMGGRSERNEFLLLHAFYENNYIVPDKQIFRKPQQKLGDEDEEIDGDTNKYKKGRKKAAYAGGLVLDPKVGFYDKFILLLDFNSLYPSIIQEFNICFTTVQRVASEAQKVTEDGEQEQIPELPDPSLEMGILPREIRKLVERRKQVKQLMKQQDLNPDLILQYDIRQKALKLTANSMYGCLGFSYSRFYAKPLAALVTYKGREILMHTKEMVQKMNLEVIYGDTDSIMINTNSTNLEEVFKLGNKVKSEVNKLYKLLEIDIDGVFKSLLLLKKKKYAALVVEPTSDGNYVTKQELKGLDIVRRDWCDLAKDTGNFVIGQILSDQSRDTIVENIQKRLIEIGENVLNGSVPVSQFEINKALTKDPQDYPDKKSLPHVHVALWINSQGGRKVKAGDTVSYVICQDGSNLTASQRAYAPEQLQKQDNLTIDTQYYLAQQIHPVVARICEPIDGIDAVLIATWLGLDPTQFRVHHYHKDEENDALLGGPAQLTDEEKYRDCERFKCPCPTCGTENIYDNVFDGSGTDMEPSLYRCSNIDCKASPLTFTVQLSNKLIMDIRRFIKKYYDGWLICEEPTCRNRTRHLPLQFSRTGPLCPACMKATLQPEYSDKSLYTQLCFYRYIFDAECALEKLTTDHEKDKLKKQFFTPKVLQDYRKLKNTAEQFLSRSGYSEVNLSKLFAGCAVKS
UniProt Q8NBL1, sequence (Q8NBL1 whole entry, looked up): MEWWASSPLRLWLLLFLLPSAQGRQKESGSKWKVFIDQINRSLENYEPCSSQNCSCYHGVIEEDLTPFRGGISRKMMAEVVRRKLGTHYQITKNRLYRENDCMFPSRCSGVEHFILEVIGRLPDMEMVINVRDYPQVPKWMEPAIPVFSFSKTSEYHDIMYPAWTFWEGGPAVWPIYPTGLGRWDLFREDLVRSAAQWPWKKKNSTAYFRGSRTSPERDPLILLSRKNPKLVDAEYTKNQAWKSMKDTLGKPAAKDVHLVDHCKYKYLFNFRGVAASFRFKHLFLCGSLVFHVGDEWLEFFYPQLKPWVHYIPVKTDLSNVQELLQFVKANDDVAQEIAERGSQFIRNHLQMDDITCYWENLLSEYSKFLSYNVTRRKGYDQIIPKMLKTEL
UniProt P11216, sequence (P11216 whole entry, looked up): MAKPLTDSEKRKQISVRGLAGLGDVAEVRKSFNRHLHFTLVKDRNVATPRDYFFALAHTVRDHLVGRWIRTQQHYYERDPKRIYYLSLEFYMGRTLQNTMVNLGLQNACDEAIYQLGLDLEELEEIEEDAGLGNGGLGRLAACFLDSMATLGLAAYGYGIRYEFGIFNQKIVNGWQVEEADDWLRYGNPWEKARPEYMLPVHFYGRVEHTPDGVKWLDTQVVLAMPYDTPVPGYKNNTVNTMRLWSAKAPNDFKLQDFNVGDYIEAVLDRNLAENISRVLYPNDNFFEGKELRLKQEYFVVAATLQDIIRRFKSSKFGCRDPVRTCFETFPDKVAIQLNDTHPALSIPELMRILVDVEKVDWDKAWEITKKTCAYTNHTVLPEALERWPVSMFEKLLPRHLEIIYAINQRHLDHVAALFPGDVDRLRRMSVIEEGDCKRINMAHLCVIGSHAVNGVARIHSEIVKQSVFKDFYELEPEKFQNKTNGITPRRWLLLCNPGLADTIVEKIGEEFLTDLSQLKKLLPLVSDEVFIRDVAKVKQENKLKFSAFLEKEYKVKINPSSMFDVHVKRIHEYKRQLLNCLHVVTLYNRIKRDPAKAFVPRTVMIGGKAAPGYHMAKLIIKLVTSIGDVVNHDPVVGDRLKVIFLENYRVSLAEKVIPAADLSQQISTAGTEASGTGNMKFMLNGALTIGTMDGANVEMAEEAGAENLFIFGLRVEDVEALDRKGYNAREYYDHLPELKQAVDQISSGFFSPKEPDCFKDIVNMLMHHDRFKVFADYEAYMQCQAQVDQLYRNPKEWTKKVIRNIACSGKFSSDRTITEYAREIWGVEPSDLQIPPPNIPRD
UniProt Q9Y5K3, sequence (Q9Y5K3 whole entry, looked up): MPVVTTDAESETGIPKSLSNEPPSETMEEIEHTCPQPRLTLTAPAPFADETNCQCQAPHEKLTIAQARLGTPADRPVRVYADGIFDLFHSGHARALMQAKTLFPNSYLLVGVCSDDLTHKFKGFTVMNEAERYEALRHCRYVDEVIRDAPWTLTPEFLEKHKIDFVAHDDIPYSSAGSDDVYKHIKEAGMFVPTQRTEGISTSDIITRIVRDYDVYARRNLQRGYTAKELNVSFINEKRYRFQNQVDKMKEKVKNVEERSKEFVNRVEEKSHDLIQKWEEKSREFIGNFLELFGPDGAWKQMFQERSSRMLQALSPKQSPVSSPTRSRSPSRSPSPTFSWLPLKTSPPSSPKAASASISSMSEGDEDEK

Row | Target | log2 fold change [1] | log2 fold change [2] | log2 fold change [3] | log2 fold change [4] | log2 fold change [5] | log2 fold change [6] | log2 fold change [7] | log2 fold change [8] | log2 fold change [9] | log2 fold change [10]
1 | PSMD5 (UniProt Q16401) | 0.019 | -0.014 | -0.047 | -0.037 | 0.016 | -0.049 | -0.045 | -0.028 | 0.008 | 0.031
2 | PPT1 (UniProt P50897) | -0.007 | 0.029 | 0.005 | -0.038 | 0.024 | 0.024 | 0.047 | -0.019 | -0.023 | -0.002
3 | PRKCD (UniProt Q05655) | -0.026 | -0.256 (active) | -0.1 | -0.007 | 0.002 | -0.002 | -0.031 | -0.033 | -0.029 | -0.024
4 | PYGB (UniProt P11216) | 0.012 | -0.142 | 0.153 | -0.003 | -0.391 (active) | -0.091 | -0.004 | -0.042 | 0.024 | -0.009
5 | PRKAB1 (UniProt Q9Y478) | 0.077 | 0 | -0.041 | 0.087 | -0.117 | -0.037 | 0.011 | -0.02 | 0.028 | -0.021
6 | PEX7 (UniProt O00628) | 0.045 | 0.06 | -0.023 | 0.061 | 0.005 | -0.005 | -0.047 | 0.03 | -0.023 | -0.039
7 | PRKAG1 isoform 3 (UniProt P54619) | -0.016 | 0.04 | -0.062 | 0.01 | -0.184 | -0.081 | -0.005 | -0.026 | 0.026 | -0.014
8 | PSMD11 (UniProt O00231) | -0.065 | -0.051 | 0.051 | 0.077 | 0.013 | 0.059 | 0.039 | 0.041 | 0.042 | -0.05
9 | PRMT3 (UniProt O60678) | 0.021 | -0.046 | 0 | -0.017 | 0.058 | -0.005 | 0.035 | 0.011 | 0.061 | -0.064
10 | PARP16 isoform 3 (UniProt Q8N5Y8) | 0.175 | -0.038 | -0.054 | 0.005 | -0.009 | 0.046 | 0.198 | -0.042 | -0.087 | -0.005
11 | PFDN1 (UniProt O60925) | -0.074 | -0.014 | -0.035 | 0.022 | -0.001 | -0.066 | -0.095 | 0.093 | 0.008 | -0.078
12 | PPM1G (UniProt O15355) | -0.086 | -0.213 | -0.165 | 0.187 | 0.108 | -0.226 | -0.088 | -0.038 | 0.085 | -0.104
13 | PGGT1B (UniProt P53609) | 0 | 0.121 | -0.014 | -0.047 | -0.025 | 0.001 | -0.032 | -0.017 | 0.013 | 0.227 (active)
14 | QKI (UniProt Q96PU8) | -0.004 | -0.001 | -0.106 | 0.062 | -0.044 | -0.23 (active) | -0.006 | -0.036 | -0.036 | 0.004
15 | PC (UniProt P11498) | -0.088 | -0.033 | -0.005 | 0.001 | -0.023 | -0.113 | 0.043 | 0.09 | -0.044 | -0.076
16 | POLA1 (UniProt P09884) | 0.006 | -0.096 | -0.163 | 0.025 | 0.079 | -0.156 | -0.126 | -0.016 | -0.005 | -0.035
17 | PSMC1 (UniProt P62191) | -0.062 | -0.022 | 0.057 | -0.009 | -0.019 | 0.083 | 0.043 | 0.024 | 0.022 | -0.001
18 | PDE12 (UniProt Q6L8Q7) | 0.014 | 0.018 | -0.098 | 0.01 | 0.028 | -0.04 | -0.005 | 0.023 | -0.019 | 0.007
19 | POGLUT1 (UniProt Q8NBL1) | -0.124 | 0 | 0.06 | 0.009 | -0.004 | 0.039 | 0.069 | -0.063 | 0.015 | 0.042
20 | PRCP (UniProt P42785) | 0.019 | 0.054 | 0.003 | -0.01 | 0.025 | -0.009 | 0.01 | -0.035 | 0.007 | 0.05
21 | PPT2 isoform 3 (UniProt Q9UMR5) | 0.042 | 0.022 | -0.04 | 0.018 | 0 | -0.023 | 0.025 | 0.038 | -0.003 | 0.029
22 | POLR2M (UniProt P0CAP2) | 0.061 | 0.019 | 0.123 | 0.005 | -0.015 | 0.041 | 0.05 | -0.021 | 0.092 | 0.017
23 | PPOX (UniProt P50336) | -0.087 | 0.02 | -0.049 | -0.045 | 0.534 (active) | -0.07 | -0.059 | 0.274 | -0.018 | -0.01
24 | PRIM2 (UniProt P49643) | -0.013 | -0.192 | -0.132 | 0.024 | 0.009 | -0.127 | 0.001 | 0.018 | 0.052 | -0.055
25 | PCYT1B (UniProt Q9Y5K3) | 0.133 | -0.13 | -0.236 | -0.028 | -0.028 | -0.162 | -0.139 | -0.036 | 0.04 | -0.029
26 | PXK (UniProt Q7Z7A4) | -0.023 | 0.004 | -0.055 | -0.033 | 0.03 | -0.025 | -0.027 | -0.007 | 0.08 | -0.048
27 | PRUNE1 (UniProt Q86TP1) | -0.071 | -0.045 | -0.053 | 0.017 | 0.007 | -0.05 | 0.027 | 0.033 | 0.006 | 0.005
28 | PEF1 (UniProt Q9UBV8) | 0 | 0.053 | -0.006 | -0.004 | 0.049 | -0.01 | -0.019 | -0.014 | -0.025 | -0.003
29 | PMPCB (UniProt O75439) | 0.001 | 0.051 | -0.073 | -0.068 | 0.005 | -0.042 | -0.033 | -0.003 | -0.022 | -0.029
